Data on 24 compounds can be found in PubChem BioAssay (Tox21).

Each structure is given as a SMILES string. Inconclusive results are not listed. Values without a mark were called inactive. Activity calls are given as the source filed them. The call rests on the fitted dose curve; in most records, active means well fitted curve in the direction sought with a large enough effect in the repeat runs; inconclusive means weak or mixed curves; inactive means no such curve, though single readings can be large; an effect the other way counts as inactive or inconclusive.

Experiment [1] is described as follows: A CellTox Green Cytotoxicity Assay to monitor cytotoxicity in HEK293 cells - 24 hour (AID 1224875). Further: nearly all actives have a fitted effect of over 45% in size. Further: potency means the concentration at half of the fitted maximal effect. The conditions noted are these: CellTox Green fluorescence; series mostly up to 76.8 µM. The gist of the method: (§1)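 Each value comes from one timepoint of a single continuous run in which HEK293 cells with CellTox Green were exposed to compound for up to 40 h at 37 C, dye fluorescence rising with cell death.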

Experiment [2] is described as follows: A CellTox Green Cytotoxicity Assay to monitor cytotoxicity in HEK293 cells - 32 hour (AID 1224881). Further: nearly all actives have a fitted effect of over 40% in size. Further: potency means the concentration at half of the fitted maximal effect. The note with it: CellTox Green fluorescence; series mostly up to 76.8 µM. In outline: as §1
A short description of experiment [3]: qHTS RealTime-Glo MT Cell Viability Assay in HepG2 cells - 8 hour (AID 1224873). Further: nearly all actives have a fitted effect of over 55% in size. The conditions noted are these: RealTime-Glo luminescence; series mostly up to 76.8 µM. In outline: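 HepG2 cells (600/well) mixed with RealTime-Glo MT reagent, settled 5 h at 37 C/5% CO2 before compound addition. Nonlytic NanoLuc luminescence from viable-cell prosubstrate reduction read repeatedly during 40 h treatment at 37 C.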
In general terms: In qHTS, concentration-response curves come from the screen itself.

A short description of experiment [4]: A CellTox Green Cytotoxicity Assay to monitor cytotoxicity in HepG2 cells - 16 hour (AID 1224876). Further: nearly all actives have a fitted effect of over 45% in size. Further: potency means the concentration at half of the fitted maximal effect. The conditions noted are these: CellTox Green fluorescence; series mostly up to 76.8 µM. In outline:
(§2)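 Continuous culture of HepG2 cells with a membrane-impermeant DNA dye; rising fluorescence marks dead cells. Compound exposure lasted up to 40 h at 37 C, with reads every 8 h from 0 h.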

Experiment [5] can be described thus: qHTS RealTime-Glo MT Cell Viability Assay in HepG2 cells - 32 hour (AID 1224877). Further: nearly all actives have a fitted effect of over 55% in size. Further: potency means the concentration at half of the fitted maximal effect. The conditions noted are these: RealTime-Glo luminescence; series mostly up to 76.8 µM. In outline:
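Luminescence read-out: viable HepG2 cells reduce a prosubstrate to a NanoLuc substrate, giving a signal proportional to live cell number. Reads taken at 0, 8, 16, 24, 32 and 40 h of compound exposure at 37 C.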

Experiment [6] is described as follows: A CellTox Green Cytotoxicity Assay to monitor cytotoxicity in HepG2 cells - 24 hour (AID 1224878). Further: nearly all actives have a fitted effect of over 45% in size. Further: potency means the concentration at half of the fitted maximal effect. The conditions noted are these: CellTox Green fluorescence; series mostly up to 76.8 µM. The gist of the method:
as §2

Experiment [7] can be described thus: A CellTox Green Cytotoxicity Assay to monitor cytotoxicity in HepG2 cells - 40 hour (AID 1224879). Further: nearly all actives have a fitted effect of over 40% in size. Further: potency means the concentration at half of the fitted maximal effect. The note with it: CellTox Green fluorescence; series mostly up to 76.8 µM. The gist of the method:
as §2

Experiment [8] is described as follows: qHTS RealTime-Glo MT Cell Viability Assay in HEK293 cells - 0 hour (AID 1224880). Further: nearly all actives have a fitted effect of over 45% in size. Further: potency means the concentration at half of the fitted maximal effect. On activity change, negative = cytotoxicity: top concentration of the series differs between compounds. The conditions noted are these: RealTime-Glo luminescence; series mostly up to 76.8 µM. In outline:
(§3)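 qHTS format; HEK293 cells with NanoLuc/prosubstrate reagent, 37 C/5% CO2 for 5 h pre-dosing; compounds 23 nL in DMSO; luminescence at each time point reflects viable cells.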

Experiment [9] is described as follows: qHTS RealTime-Glo MT Cell Viability Assay in HEK293 cells - 40 hour (AID 1224874). Further: nearly all actives have a fitted effect of over 50% in size. Further: potency means the concentration at half of the fitted maximal effect. The conditions noted are these: RealTime-Glo luminescence; max response: stronger effect = lower value. In outline:
as §3
On the % scale 0 is the no-effect control and ±100 the full control effect.

Turning to `CCCCCCCC/C=C\CCCCCCCCN`, the Potency is 21.3 µM (active) in [1] and 23.9 µM (active) in experiment [2].
In the case of `S=C([S-])NCCNC(=S)[S-].S=C([S-])NCCNC(=S)[S-].[Mn+2].[Zn+2]`, the Potency entry in experiment [3], in experiment [1], in [4], in [5], in experiment [6] and in experiment [7] was “inactive” each time. In addition, the Potency result in experiment [8] and in [2] was “inactive” throughout.
Take `C[Si](Cl)(c1ccccc1)c1ccccc1`: the Potency result in experiment [3], in experiment [1], in experiment [4], in experiment [5], in experiment [6] and in experiment [7] was “inactive” in each case. Moreover, the Potency result in experiment [8] is “inactive”.
Take `COc1cc(/C=C/c2ccccc2)oc(=O)c1`: the Potency entry in experiment [3], in experiment [1], in experiment [5], in [6], in experiment [7] and in experiment [8] was “inactive” throughout. Further, the Potency entry in experiment [2] is “inactive”.
`CNC(=O)c1ccccc1Sc1ccc2c(/C=C/c3ccccn3)n[nH]c2c1`: in experiment [9], the Potency was 8.49 µM (active). Also, the Potency entry in experiment [1], in experiment [5], in experiment [6], in experiment [7] and in experiment [2] was “inactive” throughout.
For `CC(C)Cn1cnc2c(N)nc3ccccc3c21`, the viability change, negative = cytotoxic in experiment [3] is -0.187% [at 15.8 µM]. The activity change in experiment [1] is 3.75% [at 15.8 µM, stronger effect = higher value]. Further, the cytotoxicity increase in [4] was -13.4% [at 15.8 µM]; in [7] it was -14.5% [at 15.8 µM]; in experiment [2], 3.99% [at 15.8 µM]. Besides, the activity change, negative = cytotoxic in experiment [5] is -0.3% [at 15.8 µM]. Moreover, the cytotoxicity in experiment [6] was -13.9% [at 15.8 µM]. For the same compound, in experiment [8], the activity change, negative = cytotoxicity was -0.941% [at 15.8 µM].
As to `COc1ccc2cc1Oc1ccc(cc1)C[C@H]1c3c(cc4c(c3Oc3cc5c(cc3OC)CCN(C)[C@@H]5C2)OCO4)CCN1C`, the Potency is 6.74 µM (active) in experiment [9]; 19 µM (active) in [4]; 23.9 µM (active) in experiment [5]; 23.9 µM (active) in experiment [6]; 21.3 µM (active) in [7]. For the same compound, in experiment [8], the Potency result was “inactive”.
Regarding `Oc1cc(Cl)cc(Cl)c1Cl`, the Potency entry in experiment [5], in experiment [6], in experiment [7] and in experiment [8] was “inactive” each time. Also, the Potency in [2] was 50.2 µM (active).
Turning to `CCn1c2ccccc2c2cc([N+](=O)[O-])ccc21`, the max response in experiment [9] was -23.8%. Moreover, the Potency result in experiment [1], in [4], in experiment [5], in experiment [6], in experiment [7] and in [8] was “inactive” throughout. The Potency result in experiment [2] was “inactive”.
For the compound `CC(C)(C)NSc1nc2ccccc2s1`, the max response in experiment [9] is 8.62%. Also, the Potency result in experiment [1], in [4], in experiment [5], in experiment [6], in experiment [7] and in experiment [8] was “inactive” in each case. The Potency result in [2] was “inactive”.
On to `CCCC[P+](C)(CCCC)CCCC`, for which the Potency result in experiment [1], in experiment [4], in [5], in [6], in experiment [7] and in experiment [8] was “inactive” in each case. Further, in experiment [2], the Potency result is “inactive”.
Take `O=C1CCc2cc(OCCCCc3nnnn3C3CCCCC3)ccc2N1`: the Potency entry in [3], in experiment [1], in experiment [4], in [5], in experiment [6] and in experiment [7] was “inactive” each time. In addition, in experiment [8], the Potency entry is “inactive”.
For `CCCC(=O)OCOC(=O)C1=C(C)NC(C)=C(C(=O)OC)C1c1cccc(Cl)c1Cl` (centres undefined), in experiment [9], the max response is 2.11%. In addition, the Potency entry in experiment [1], in experiment [4], in [5], in [6], in experiment [7] and in experiment [2] was “inactive” throughout. The Potency in experiment [8] is 9.52 µM (active).
In the case of `CCC(C)n1ncn(-c2ccc(N3CCN(c4ccc(OC[C@H]5CO[C@](Cn6cncn6)(c6ccc(Cl)cc6Cl)O5)cc4)CC3)cc2)c1=O` (some centres undefined), the Potency entry in experiment [3], in experiment [1], in experiment [4], in experiment [6], in [7] and in experiment [8] was “inactive” throughout. Moreover, the Potency entry in [2] was “inactive”.
For the compound `C1CCC(SSC2CCCCC2)CC1`, in experiment [9], the max response is -7.62%. Moreover, the Potency result in [1], in experiment [4], in experiment [5], in experiment [6], in experiment [7] and in [8] was “inactive” throughout. Further, in experiment [2], the Potency result was “inactive”.
On to `CN(C)CCN1CCN(c2cccc(Cl)c2)C1=O`, for which the Potency result in experiment [3], in experiment [1], in experiment [4], in experiment [5], in experiment [6] and in [7] was “inactive” in each case. For the same compound, the Potency entry in experiment [8] and in experiment [2] was “inactive” each time.
Take `O=c1[nH]c2ccccc2n1CCCN1CCN(C(c2ccccc2)c2ccccc2)CC1`: the Potency in experiment [9] is 12 µM (active); in [5], 26.8 µM (active); in experiment [6], 23.9 µM (active); in [7], 23.9 µM (active). Besides, the Potency result in [1], in experiment [8] and in experiment [2] was “inactive” throughout.
In the case of `CN(C)[C@@H](CCOc1cccc2ccccc12)c1ccccc1`, the Potency entry in [8] is “inactive”.
Turning to `Cc1cc(C(C)(C)C)c(O)c(C)c1Cn1c(=O)n(Cc2c(C)cc(C(C)(C)C)c(O)c2C)c(=O)n(Cc2c(C)cc(C(C)(C)C)c(O)c2C)c1=O`, in experiment [9], the Potency is 21.9 µM (active). Moreover, the Potency result in [1], in experiment [4], in experiment [6], in experiment [7], in [8] and in experiment [2] was “inactive” in each case.
Take `COC(=O)C1=C(C)NC(C)=C(C(=O)OCCN2CCN(C(c3ccccc3)c3ccccc3)CC2)C1c1cccc([N+](=O)[O-])c1` (centres undefined): the Potency result in experiment [1], in [6], in experiment [7], in experiment [8] and in [2] was “inactive” throughout.
Consider `[Cl][Pt-2]([Cl])([Cl])[Cl]`, for which the Potency result in experiment [3], in experiment [1], in experiment [4], in experiment [5], in experiment [6] and in [7] was “inactive” each time. Further, the Potency entry in [8] and in experiment [2] was “inactive” each time.
Regarding `Cc1ccc(O)c(O)c1`, the Potency result in experiment [3], in experiment [4], in [5], in experiment [6] and in experiment [8] was “inactive” each time.
As for `Fc1ccc(C(c2ccc(F)cc2)N2CCNCC2)cc1`, the Potency entry in experiment [3], in experiment [1], in [5] and in [2] was “inactive” each time.
With `CC(C)(C)c1csc(-c2cc3cc(OCc4ccccc4CC(=O)O)ccc3o2)n1`, the Potency in experiment [9] is 38.9 µM (active); in experiment [1], 54.9 µM (active); in [4], 54.9 µM (active); in experiment [6] it was 54.9 µM (active); in experiment [7], 54.9 µM (active). The Potency result in [5] and in experiment [8] was “inactive” each time.
